Each structure is given as a SMILES string. Unmarked numbers belong to inactive results.

What all share (assay): log2 ratio of Biotin-Ahx-Ub-VS probe labelling (fragment/DMSO); higher = less target engagement (more negative = stronger competition), active = hit call of the paper (q ≤ 0.05, log2 ratio ≤ -1)
Common to all, as to details: compound concentration: 200 uM; treatment time: 3 h

One assay has as its target T1, USP19 (UniProt O94966).
T1 sequence (whole entry): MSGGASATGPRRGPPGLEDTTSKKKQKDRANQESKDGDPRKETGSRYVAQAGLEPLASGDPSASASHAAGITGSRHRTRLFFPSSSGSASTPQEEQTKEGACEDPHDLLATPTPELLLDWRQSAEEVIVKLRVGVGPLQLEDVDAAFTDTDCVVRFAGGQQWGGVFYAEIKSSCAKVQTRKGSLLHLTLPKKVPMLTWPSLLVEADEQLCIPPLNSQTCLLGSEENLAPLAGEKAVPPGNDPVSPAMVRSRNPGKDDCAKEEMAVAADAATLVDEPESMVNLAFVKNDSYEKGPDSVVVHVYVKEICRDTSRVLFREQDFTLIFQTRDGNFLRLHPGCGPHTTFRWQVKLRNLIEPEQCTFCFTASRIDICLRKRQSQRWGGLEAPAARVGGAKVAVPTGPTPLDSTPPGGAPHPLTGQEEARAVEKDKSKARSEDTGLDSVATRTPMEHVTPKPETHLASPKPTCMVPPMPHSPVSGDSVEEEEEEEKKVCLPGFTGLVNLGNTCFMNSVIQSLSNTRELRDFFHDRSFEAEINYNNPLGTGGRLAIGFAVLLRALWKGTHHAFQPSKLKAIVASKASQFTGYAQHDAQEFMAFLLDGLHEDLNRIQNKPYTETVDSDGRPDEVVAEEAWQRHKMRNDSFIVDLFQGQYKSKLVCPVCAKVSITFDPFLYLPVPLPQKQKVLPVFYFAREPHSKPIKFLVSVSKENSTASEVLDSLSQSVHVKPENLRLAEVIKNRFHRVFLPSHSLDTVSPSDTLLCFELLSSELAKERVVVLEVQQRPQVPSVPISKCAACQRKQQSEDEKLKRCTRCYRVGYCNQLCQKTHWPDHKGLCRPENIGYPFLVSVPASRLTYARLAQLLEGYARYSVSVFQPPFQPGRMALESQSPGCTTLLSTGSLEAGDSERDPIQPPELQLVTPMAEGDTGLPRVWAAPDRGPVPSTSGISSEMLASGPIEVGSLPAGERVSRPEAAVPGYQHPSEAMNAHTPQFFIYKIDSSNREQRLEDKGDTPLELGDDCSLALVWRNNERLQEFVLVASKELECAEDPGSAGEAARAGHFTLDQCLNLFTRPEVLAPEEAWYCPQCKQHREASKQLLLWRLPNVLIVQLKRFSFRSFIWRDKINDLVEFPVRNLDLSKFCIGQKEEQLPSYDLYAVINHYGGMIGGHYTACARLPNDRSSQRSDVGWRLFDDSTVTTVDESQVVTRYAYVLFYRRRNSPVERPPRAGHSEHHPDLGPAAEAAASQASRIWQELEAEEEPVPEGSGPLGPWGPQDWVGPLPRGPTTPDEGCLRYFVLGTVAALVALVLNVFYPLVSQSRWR
An outline of the steps:
(§1)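 Each value is an average log2 ratio of fragment to vehicle, tested by unpaired t-test. The underlying Spectronaut label-free quantities were global-median-normalised, and only proteins with ≥2 unique peptides were included. Triplicate HEK293T lysate samples (495 µg) were exposed to fragment at 200 µM or vehicle for 3 h, then to Biotin-Ahx-Ub-VS at 0.5 µM final for 1 h, before NeutrAvidin enrichment of labelled DUBs, LysC and trypsin digestion, and diaPASEF LC-MS/MS.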

The target of a further assay is USP24 (UniProt Q9UPU5). An outline of the steps: as §1
A further assay concerns the target T2, USP25 (UniProt Q9UHP3).
T2 sequence (whole entry): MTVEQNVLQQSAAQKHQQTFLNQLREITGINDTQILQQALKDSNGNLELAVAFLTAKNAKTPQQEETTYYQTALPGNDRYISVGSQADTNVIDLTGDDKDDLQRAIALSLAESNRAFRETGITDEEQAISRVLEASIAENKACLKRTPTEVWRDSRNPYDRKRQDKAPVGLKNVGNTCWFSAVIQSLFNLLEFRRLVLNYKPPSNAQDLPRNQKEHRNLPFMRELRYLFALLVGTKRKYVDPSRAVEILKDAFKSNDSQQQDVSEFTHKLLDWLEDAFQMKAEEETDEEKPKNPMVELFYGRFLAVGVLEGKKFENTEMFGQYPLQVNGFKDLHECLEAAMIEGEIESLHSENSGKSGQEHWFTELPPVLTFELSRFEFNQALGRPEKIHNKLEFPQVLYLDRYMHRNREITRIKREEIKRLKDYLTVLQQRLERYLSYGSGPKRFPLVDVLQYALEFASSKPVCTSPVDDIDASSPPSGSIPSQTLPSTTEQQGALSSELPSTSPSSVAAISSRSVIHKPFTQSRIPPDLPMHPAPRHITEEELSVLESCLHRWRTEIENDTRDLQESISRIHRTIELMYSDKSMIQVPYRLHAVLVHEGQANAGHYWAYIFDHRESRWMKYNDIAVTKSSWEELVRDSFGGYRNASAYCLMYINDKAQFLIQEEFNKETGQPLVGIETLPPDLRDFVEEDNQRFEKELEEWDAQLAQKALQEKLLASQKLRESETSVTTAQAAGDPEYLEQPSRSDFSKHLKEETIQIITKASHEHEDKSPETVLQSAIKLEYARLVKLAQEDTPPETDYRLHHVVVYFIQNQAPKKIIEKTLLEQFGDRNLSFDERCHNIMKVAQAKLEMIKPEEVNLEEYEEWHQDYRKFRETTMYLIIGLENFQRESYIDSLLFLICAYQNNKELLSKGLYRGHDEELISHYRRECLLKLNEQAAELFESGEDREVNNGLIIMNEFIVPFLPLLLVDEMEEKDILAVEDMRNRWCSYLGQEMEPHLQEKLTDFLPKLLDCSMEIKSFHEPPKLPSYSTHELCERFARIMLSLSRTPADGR
An outline of the steps:
as §1

The next assay addresses T3, USP28 (UniProt Q96RU2).
T3 sequence (whole entry): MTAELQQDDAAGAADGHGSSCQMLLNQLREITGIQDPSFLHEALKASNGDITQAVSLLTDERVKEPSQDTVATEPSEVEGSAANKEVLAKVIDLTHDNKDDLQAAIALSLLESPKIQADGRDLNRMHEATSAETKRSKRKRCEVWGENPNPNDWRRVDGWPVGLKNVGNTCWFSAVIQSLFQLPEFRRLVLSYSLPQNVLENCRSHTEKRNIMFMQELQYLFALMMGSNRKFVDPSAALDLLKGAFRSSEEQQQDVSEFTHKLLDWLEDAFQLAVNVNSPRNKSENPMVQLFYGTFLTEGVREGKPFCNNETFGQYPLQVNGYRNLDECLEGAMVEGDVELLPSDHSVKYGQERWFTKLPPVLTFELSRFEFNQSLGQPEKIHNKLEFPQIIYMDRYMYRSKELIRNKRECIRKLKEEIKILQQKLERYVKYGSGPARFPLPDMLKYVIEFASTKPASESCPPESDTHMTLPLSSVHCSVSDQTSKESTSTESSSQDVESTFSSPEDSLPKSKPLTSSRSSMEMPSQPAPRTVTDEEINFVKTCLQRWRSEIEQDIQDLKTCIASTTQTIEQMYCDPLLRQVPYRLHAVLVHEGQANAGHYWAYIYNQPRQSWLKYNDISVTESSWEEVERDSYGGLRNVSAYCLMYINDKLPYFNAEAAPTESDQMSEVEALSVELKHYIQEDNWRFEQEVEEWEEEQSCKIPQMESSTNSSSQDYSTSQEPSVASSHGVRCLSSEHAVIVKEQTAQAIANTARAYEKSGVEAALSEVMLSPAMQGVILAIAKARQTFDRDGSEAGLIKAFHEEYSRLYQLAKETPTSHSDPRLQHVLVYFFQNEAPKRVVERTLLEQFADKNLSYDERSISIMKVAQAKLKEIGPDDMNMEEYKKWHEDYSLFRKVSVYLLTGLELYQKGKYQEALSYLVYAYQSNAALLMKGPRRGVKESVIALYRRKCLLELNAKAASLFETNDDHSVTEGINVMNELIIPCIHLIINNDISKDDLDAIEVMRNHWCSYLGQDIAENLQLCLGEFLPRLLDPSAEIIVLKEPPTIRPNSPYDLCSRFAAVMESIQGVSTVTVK
Put shortly: as §1

Chain of USP24 (Q9UPU5 whole entry): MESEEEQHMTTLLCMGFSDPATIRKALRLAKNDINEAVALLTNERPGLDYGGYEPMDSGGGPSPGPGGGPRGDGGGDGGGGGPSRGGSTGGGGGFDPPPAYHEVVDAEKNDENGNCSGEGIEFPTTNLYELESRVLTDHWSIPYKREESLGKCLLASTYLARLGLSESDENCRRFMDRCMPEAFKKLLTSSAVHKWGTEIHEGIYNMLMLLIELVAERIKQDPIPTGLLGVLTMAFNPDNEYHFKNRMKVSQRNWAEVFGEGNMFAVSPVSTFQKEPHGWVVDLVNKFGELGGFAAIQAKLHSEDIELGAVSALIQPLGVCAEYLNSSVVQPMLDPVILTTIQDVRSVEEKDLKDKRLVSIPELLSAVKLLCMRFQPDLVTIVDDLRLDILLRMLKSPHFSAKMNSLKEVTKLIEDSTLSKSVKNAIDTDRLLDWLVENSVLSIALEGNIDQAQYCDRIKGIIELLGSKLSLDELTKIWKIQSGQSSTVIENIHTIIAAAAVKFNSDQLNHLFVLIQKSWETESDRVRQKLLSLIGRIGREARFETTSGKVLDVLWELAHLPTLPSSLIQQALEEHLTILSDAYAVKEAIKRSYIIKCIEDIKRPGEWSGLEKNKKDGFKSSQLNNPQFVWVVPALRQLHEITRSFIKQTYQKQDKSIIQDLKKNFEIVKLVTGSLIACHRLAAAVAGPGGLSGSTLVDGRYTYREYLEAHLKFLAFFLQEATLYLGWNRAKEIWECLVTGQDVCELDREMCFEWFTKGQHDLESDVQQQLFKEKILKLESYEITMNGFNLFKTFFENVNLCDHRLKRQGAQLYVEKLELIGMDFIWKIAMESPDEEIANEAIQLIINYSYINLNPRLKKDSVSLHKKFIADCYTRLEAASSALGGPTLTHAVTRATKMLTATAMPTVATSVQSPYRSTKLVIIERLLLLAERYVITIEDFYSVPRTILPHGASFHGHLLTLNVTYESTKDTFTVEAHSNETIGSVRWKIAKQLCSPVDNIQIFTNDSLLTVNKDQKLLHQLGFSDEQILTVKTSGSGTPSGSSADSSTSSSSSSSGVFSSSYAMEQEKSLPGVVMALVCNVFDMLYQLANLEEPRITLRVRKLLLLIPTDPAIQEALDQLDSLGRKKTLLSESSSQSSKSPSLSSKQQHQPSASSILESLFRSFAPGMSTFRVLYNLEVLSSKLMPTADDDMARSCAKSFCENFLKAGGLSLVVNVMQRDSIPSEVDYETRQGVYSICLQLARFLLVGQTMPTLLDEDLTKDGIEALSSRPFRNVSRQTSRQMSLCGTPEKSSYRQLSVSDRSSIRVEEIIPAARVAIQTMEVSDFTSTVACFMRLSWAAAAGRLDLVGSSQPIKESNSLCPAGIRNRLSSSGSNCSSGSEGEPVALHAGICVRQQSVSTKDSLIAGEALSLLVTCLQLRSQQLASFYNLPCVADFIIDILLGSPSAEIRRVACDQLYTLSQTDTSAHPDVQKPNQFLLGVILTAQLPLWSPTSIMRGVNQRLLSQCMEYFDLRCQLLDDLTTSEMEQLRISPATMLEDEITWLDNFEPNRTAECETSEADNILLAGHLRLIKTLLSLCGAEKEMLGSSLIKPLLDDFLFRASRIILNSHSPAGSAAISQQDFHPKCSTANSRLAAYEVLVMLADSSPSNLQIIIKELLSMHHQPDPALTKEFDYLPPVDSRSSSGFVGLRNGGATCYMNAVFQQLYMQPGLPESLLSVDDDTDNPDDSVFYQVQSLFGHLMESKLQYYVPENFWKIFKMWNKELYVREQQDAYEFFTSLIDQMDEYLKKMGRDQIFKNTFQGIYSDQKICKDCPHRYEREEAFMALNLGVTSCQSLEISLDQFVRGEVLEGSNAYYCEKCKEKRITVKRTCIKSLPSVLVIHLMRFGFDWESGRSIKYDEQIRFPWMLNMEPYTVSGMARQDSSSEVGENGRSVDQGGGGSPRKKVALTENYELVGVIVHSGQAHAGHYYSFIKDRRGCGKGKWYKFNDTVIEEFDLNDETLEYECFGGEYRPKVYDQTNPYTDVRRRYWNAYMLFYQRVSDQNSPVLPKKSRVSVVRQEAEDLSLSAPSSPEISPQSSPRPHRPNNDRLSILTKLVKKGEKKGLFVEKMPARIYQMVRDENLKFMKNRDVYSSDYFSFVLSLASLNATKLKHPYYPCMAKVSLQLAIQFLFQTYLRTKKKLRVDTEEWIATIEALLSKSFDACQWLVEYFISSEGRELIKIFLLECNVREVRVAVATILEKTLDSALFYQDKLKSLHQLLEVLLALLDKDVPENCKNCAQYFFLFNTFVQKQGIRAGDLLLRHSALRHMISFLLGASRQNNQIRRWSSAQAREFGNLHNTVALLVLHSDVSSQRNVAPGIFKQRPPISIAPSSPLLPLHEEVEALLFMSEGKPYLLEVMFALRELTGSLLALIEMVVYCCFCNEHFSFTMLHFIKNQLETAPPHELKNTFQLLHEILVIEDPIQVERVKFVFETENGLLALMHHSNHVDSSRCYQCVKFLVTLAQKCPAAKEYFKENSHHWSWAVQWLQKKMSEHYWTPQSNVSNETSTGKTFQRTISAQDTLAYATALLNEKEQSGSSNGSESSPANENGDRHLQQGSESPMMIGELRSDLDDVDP

As for `CC1CN(c2ccc(NC(=O)CCl)cc2)CC(C)O1` (centres undefined), the “log2 ratio of Biotin-Ahx-Ub-VS probe labelling” value is -0.126 in the assay with USP19, -0.205 with USP24, -1.58 (active) with USP25 and -1.57 (active) with USP28.
